Assay results reported in PubChem BioAssay (NCI).
The panel holds about 79,000 compounds, 15% with a hit somewhere; the sample as a whole holds those more often. Activity calls are given as the source filed them. Rule as the data show it: active = growth inhibition above about 70%; inactive = the rest.

Assays:
[1] = NCI Yeast Anticancer Drug Screen. Data for the rad50 strain (AID 155);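 also: 0% = growth of vehicle-only cultures of the same strain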; conditions: S. cerevisiae rad50 strain growth inhibition, stronger effect = higher value
How it was run: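 Yeast carrying a defined DNA repair defect were exposed to test compounds, and growth was compared with vehicle-treated controls to give percent inhibition.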

[2] = NCI Yeast Anticancer Drug Screen. Data for the mec2-1 strain (AID 157); conditions: S. cerevisiae mec2-1 strain, stronger effect = higher value
How it was run: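 Cells of the genetically defined mec2-1 yeast strain are incubated with test compound. Inhibition of growth is calculated against vehicle-treated controls.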

[3] = NCI Yeast Anticancer Drug Screen. Data for the sgs1 mgt1 strain (AID 161);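 also: 0% = growth of cultures given vehicle only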; conditions: S. cerevisiae sgs1 mgt1 strain, stronger effect = higher value
How it was run: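 Mutant yeast exposed to compound; growth scored against vehicle-only wells.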

[4] = NCI Yeast Anticancer Drug Screen. Data for the cln2 rad14 strain (AID 165);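 also: 0% = growth equal to vehicle treated cultures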; conditions: S. cerevisiae cln2 rad14 strain, stronger effect = higher value
How it was run: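 The screen exposed genetically defined yeast (cln2 rad14) to test compounds and scored growth inhibition relative to vehicle-treated controls.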

[5] = NCI Yeast Anticancer Drug Screen. Data for the bub3 strain (AID 167); conditions: S. cerevisiae bub3 mutant strain, stronger effect = higher value
How it was run: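 Compounds were applied to a genetically altered yeast strain carrying a cell-cycle control defect. Growth inhibition was scored against vehicle-treated controls.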

[6] = NCI Yeast Anticancer Drug Screen. Data for the mlh1 rad18 strain (AID 175); conditions: S. cerevisiae mlh1 rad18 strain growth inhibition, stronger effect = higher value
How it was run: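 Compound-treated yeast growth, normalised to vehicle controls. Strain bears defined DNA repair mutations.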

[7] = at 5.0 µM (retest, dose inferred, filed as 0.5)
[8] = at 50.0 µM (retest, dose inferred, filed as 5.0)

Measured: growth inhibition

COc1ccc(N=C2C(=S)N(c3ccc(OC)cc3)/C(=N/S(=O)(=O)c3ccccc3)N2c2ccccc2)cc1
inactive: [1]; [7] 10% | [1]; [8] 18% | [1]; at 50.0 µM 8.6% | [2]; [7] 9% | [2]; [8] 23% | [2]; at 50.0 µM -4.1% | [3]; [7] -23% | [3]; [8] 0% | [3]; at 50.0 µM 5.7% | [4]; [7] -11% | [4]; [8] 3% | [4]; at 50.0 µM 11.2% | [5]; [7] -13% | [5]; [8] 11% | [5]; at 50.0 µM 1.65% | [6]; [7] 14% | [6]; [8] 16% | [6]; at 50.0 µM 14%

CC1(c2ccc(Cl)cc2)OC(=O)c2c1ccc1ccccc21 (configuration not stated)
active: [1]; at 50.0 µM 97.7% | [2]; at 50.0 µM 93.6% | [3]; at 50.0 µM 98% | [4]; at 50.0 µM 88.8% | [5]; at 50.0 µM 97.8% | [6]; [8] 75% | [6]; at 50.0 µM 96%
inactive: [1]; [7] 13% | [1]; [8] 55% | [2]; [7] -1% | [2]; [8] 53% | [3]; [7] 7% | [3]; [8] 55% | [4]; [7] 2% | [4]; [8] 47% | [5]; [7] 22% | [5]; [8] 52% | [6]; [7] -1%

c1ccc(COc2cccc3[nH]ccc23)cc1
active: [1]; at 50.0 µM 74.4% | [2]; at 50.0 µM 90.2% | [3]; at 50.0 µM 86.6% | [4]; at 50.0 µM 88.8% | [5]; at 50.0 µM 83.8% | [6]; at 50.0 µM 95.5%
inactive: [1]; [7] -3% | [1]; [8] 29% | [2]; [7] -3% | [2]; [8] 10% | [3]; [7] -6% | [3]; [8] 5% | [4]; [7] -7% | [4]; [8] 6% | [5]; [7] 3% | [5]; [8] 35% | [6]; [7] -5% | [6]; [8] 25%

CCCNCCCC(C)Nc1cc(OC)cc2c(C)ccnc12 (configuration not stated)
inactive: [1]; [7] 17% | [1]; at 50.0 µM 66.4% | [2]; [7] 8% | [2]; [8] 48% | [2]; at 50.0 µM 55.2% | [3]; [7] 20% | [3]; at 50.0 µM 41.9% | [4]; [7] 2% | [4]; [8] 46% | [4]; at 50.0 µM 27.1% | [5]; [7] -6% | [5]; at 50.0 µM 53.7% | [6]; [7] 11% | [6]; at 50.0 µM 59.2%
active: [1]; [8] 73% | [3]; [8] 78% | [5]; [8] 80% | [6]; [8] 86%

Cc1ccc(S(=O)(=O)/C=C2\COc3ccccc3C2=O)cc1
active: [1]; [8] 99% | [1]; at 50.0 µM 99.2% | [2]; [8] 99% | [2]; at 50.0 µM 99.7% | [3]; [7] 90% | [3]; [8] 100% | [3]; at 50.0 µM 99.2% | [4]; [8] 99% | [4]; at 50.0 µM 99% | [5]; [7] 77% | [5]; [8] 99% | [5]; at 50.0 µM 99.5% | [6]; [7] 79% | [6]; [8] 99% | [6]; at 50.0 µM 99.5%
inactive: [1]; [7] 51% | [2]; [7] 65% | [4]; [7] 44%

CC(=O)Nc1ccc(-c2csc(Nc3ccnc4cc(Cl)ccc34)n2)cc1
inactive: [1]; [7] 12% | [1]; [8] 40% | [1]; at 50.0 µM 69.8% | [2]; [7] -4% | [2]; [8] 46% | [2]; at 50.0 µM 51.4% | [3]; [7] 9% | [3]; [8] 69% | [4]; [7] 0% | [4]; [8] 4% | [4]; at 50.0 µM 41% | [5]; [7] -2% | [5]; [8] 40% | [5]; at 50.0 µM 33.3% | [6]; [7] 3% | [6]; [8] 27%
active: [3]; at 50.0 µM 72.8% | [6]; at 50.0 µM 82.9%

C/C(=N/NC(=S)N1CCCC1)c1cccc(/C(C)=N\NC(=S)N2CCCC2)n1
inactive: [1]; [7] 11% | [1]; [8] 12% | [1]; at 50.0 µM 15.2% | [2]; [7] 13% | [2]; [8] 28% | [2]; at 50.0 µM -14.9% | [3]; [7] -17% | [3]; [8] -4% | [3]; at 50.0 µM -6.45% | [4]; [7] 1% | [4]; [8] -4% | [4]; at 50.0 µM -3.15% | [5]; [7] -3% | [5]; [8] 5% | [5]; at 50.0 µM -8.05% | [6]; [7] 17% | [6]; [8] 18% | [6]; at 50.0 µM 1.65%

CCc1ccccc1NC(=O)C(=O)CC(=O)c1ccc(Cl)s1
inactive: [1]; [7] 1% | [1]; [8] 1% | [1]; at 50.0 µM 45.1% | [2]; [7] -2% | [2]; [8] -40% | [2]; at 50.0 µM 2.6% | [3]; [7] -1% | [3]; [8] 2% | [3]; at 50.0 µM 6.85% | [4]; [7] -2% | [4]; [8] 6% | [4]; at 50.0 µM 26.2% | [5]; [7] 2% | [5]; [8] 1% | [5]; at 50.0 µM -9.55% | [6]; [7] 0% | [6]; [8] 5% | [6]; at 50.0 µM -0.1%

CCCCCCCCN/N=C(/C)CCCCCO
inactive: [1]; [7] -6% | [1]; [8] 4% | [1]; at 50.0 µM -14.2% | [2]; [7] 4% | [2]; [8] 9% | [2]; at 50.0 µM -11.8% | [3]; [7] 1% | [3]; [8] 1% | [3]; at 50.0 µM -12.7% | [4]; [7] -67% | [4]; [8] -2% | [4]; at 50.0 µM 22.8% | [5]; [7] 1% | [5]; [8] -80% | [5]; at 50.0 µM 15.9% | [6]; [7] -1% | [6]; [8] -12% | [6]; at 50.0 µM -23.6%
